Rows were chosen to be rich in hits. Some 3.4% of all compounds tested hit in one or more screens of this group.
MITF primary: MITF inhibitors, primary screen, biochemical, AlphaScreen, human | Microphthalmia-associated transcription factor (Homo sapiens), O75030 | AlphaScreen MITF homodimerization, bead proximity signal | inhibition, % at 2.6 µM | 0.91% of 650,000 active | AID 1259374, 2018; in the data active means inhibition above about 50%;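 further: 0% = vehicle wells with protein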
Target sequence (O75030 whole entry, looked up): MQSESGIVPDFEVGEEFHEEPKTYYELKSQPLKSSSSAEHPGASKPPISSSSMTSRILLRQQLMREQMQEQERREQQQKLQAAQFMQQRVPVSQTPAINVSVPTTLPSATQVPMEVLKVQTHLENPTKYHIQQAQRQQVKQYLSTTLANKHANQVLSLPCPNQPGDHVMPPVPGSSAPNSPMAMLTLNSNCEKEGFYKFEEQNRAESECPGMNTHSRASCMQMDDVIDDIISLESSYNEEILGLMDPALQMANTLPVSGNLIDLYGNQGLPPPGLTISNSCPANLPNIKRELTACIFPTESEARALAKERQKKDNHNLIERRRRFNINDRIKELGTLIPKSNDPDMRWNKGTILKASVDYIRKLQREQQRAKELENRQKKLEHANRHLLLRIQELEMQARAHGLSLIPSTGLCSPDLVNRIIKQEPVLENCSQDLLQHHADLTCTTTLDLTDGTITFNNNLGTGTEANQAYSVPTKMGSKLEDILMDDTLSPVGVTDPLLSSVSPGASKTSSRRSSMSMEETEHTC
GPR151 activ: activators of human GPR151, primary screen, cell-based, PathHunter beta-arrestin, luminescence; G-protein coupled receptor 151 (Homo sapiens), Q8TDV0; PathHunter beta-arrestin GPR151 cells; activation, % at 11.2 µM; 1% of 650,000 active; in the data active means activation above about 4.9%;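 further: 0% = median of compound wells and 100% = cells with positive control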
FBW7 act: FBW7 E3 ligase activators, primary screen, biochemical, AlphaScreen, human | AlphaScreen FBW7–phospho-cyclin E peptide binding, activator screen | AID 1259310, 2017 | 0.13% of 650,000 active | normalized activity (activation), % at 26.1 µM | F-box/WD repeat-containing protein 7 (Homo sapiens), Q969H0; in the data active means normalized activity above about 1.9%;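 further: purified mutant Fbw7 with reduced substrate affinity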
TEAD-YAP block: TEAD-YAP interaction inhibition, primary screen, TEAD-YAP interaction inhibitor project, luminescence, HEK-TIYL cells. TEAD-Gal4/YAP UAS-luciferase luminescence. inhibition, % at 9.12 µM. 1.4% of 640,000 active. AID 1259422, 2018; in the data active means inhibition above about 32%;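 further: 0% = median of test compound wells and 100% = reference inhibitor wells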
* marks the source's active call; other numbers are inactive results; . = not tested or not shown.

SMILES	MITF primary	GPR151 activ	FBW7 act	TEAD-YAP block
CN1CCN(C(CNS(=O)(=O)c2cccc(F)c2)c2ccc3c(c2)CCN3C)CC1 (stereo not drawn)	59*	1	0	7
NC(=O)CSc1nc2ccc(N3CCCCC3)cc2c(=O)n1Cc1ccccc1	2	-3	0	-18
COC(=O)C/C=C/[C@@H](C)[C@@H](/C=N/OC[C@@H](O)COCc1ccco1)OC	-8	-1	0	.
CCOC(CNC(=O)c1c[nH]c2ccc(S(=O)(=O)N(C)c3ccc(CC)cc3)cc2c1=O)OCC	-6	1	0	0
O=C(COc1cc(Cl)ccc1Cl)Nc1ncc(S(=O)(=O)c2ccc([N+](=O)[O-])cc2)s1	5	-2	0	1
COc1ccc(S(=O)(=O)N2c3ccc(F)cc3CCC2C)cc1 (stereo not drawn)	-16	1	0	56*
Cc1ccc(-c2c[n+]3c(n2-c2ccc(C)cc2)CCCCC3)cc1	14	4	0	85*
CC(=O)Nc1ccc(Nc2nc(Nc3ccncn3)nc3c2ncn3-c2ccccc2)cc1	5	2	5.1*	14
C[C@H]1O[C@@H](O[C@H]2[C@@H](O)C[C@H](O[C@H]3[C@@H](O)C[C@H](O[C@H]4CC[C@]5(C)C6CC[C@]7(C)[C@@H](C8=CC(=O)OC8)CC[C@]7(O)C6CC[C@@H]5C4)O[C@@H]3C)O[C@@H]2C)C[C@H](O)[C@@H]1O (stereo partly drawn)	24	4	0	99*
C=CCc1ccccc1OCCN1CCCC1	26	0	0	8
COc1ccc(/C=C/c2nn3c(Cn4cnc5ccccc54)nnc3s2)cc1	7	3	0	39*
COc1cccc(NC(=O)c2ccc(NCc3ccccc3OC)c([N+](=O)[O-])c2)c1	2	1	0	49*
COc1ccc(CCN2C(=NC(C)=O)SC3CS(=O)(=O)CC32)cc1 (stereo not drawn)	-8	3	0	-4
O=C(Nc1ccccc1N1CCCC1)c1cccc([N+](=O)[O-])c1	24	-1	0	0
COc1c(Cl)cc(C(=O)NN)cc1Cl	6	-1	0	56*
Nc1nonc1C(=O)N/N=C/c1ccc(O)cc1O	94*	-7	-1	9
Cc1ccc(N2CC(=O)Nc3ccccc3S2(=O)=O)cc1C	17	1	0	52*
CCOc1ccc(-n2c(SCC#N)nc3c(sc(=S)n3-c3ccc(C)cc3C)c2=O)cc1	2	0	0	8
C[n+]1ccccc1/C=C/C1=C(c2ccccc2)Oc2ccccc2O1	0	2	0	83*
COc1cc(OC)c(OC)cc1CN1CCN(c2ccccc2OC)CC1	38	0	0	6
O=C(N/N=C/c1ccccc1OC(=O)c1ccc([N+](=O)[O-])cc1)c1ccc([N+](=O)[O-])cc1	-4	1	0	0
Nc1cccc(-c2nc3cc4ccccc4cc3[nH]2)c1	-14	-8	0	50*
COc1ccc(/C=C/c2nc3ccccc3c(=O)[nH]2)cc1O	6	-9	0	44*
Cc1ccc2nc(-c3ccc4c(c3)NC(=O)CO4)cn2c1	3	-1	0	-49
O=C(Nc1cccc(-n2cnnn2)c1)C1CCCN(Cc2cc3ccccc3o2)C1 (stereo not drawn)	3	0	0	41*
SMILES	MITF primary	GPR151 activ	FBW7 act	TEAD-YAP block
CC1=C(C(=O)c2ccccc2)C(c2ccccc2OC(F)F)NC(=O)N1 (stereo not drawn)	-1	-1	0	1
C/C(=N\Nc1nc2ccccc2[nH]1)c1ccccc1O	52*	0	-1	-16
OCCNc1nccn2c(-c3ccccc3CO)cnc12	3	0	2.1*	-4
Cc1cc(NCc2cccc(C(F)(F)F)c2)nc(-c2csc3ccccc23)n1	14	0	0	-6
O=C(Nc1ccc(S(=O)(=O)N2CCCCC2)cc1)c1ccc(CN2CCc3ccccc3C2)cc1	17	1	1	65*
CCCCC(=O)NCCNc1nc(C)nc2sc3c(c12)CCCC3	10	1	0	33*
CC(=O)Nc1ccc(Nc2cc(C)nc(N3CCN(c4ccccn4)CC3)n2)cc1	5	-1	0	9
COc1cccc2c1OC1(CCCCC1)N1N=C(c3ccc(C)o3)CC21 (stereo not drawn)	-3	-1	0	28
CCOc1ccc2[nH]c(=O)c(CN(CCOC)C(=O)Nc3ccc(F)cc3)cc2c1	1	1	0	37*
COc1ccc2cc3c(N)nn(C(=O)c4cccc([N+](=O)[O-])c4)c3nc2c1	7	-1	0	21
Cc1ccc2occ(/C=C/C(=O)c3ccc(O)cc3)c(=O)c2c1	-10	3	0	-11
Cc1ccc(Nc2nnc(SCC(=O)Nc3ccc4c(c3)OCCO4)s2)cc1	21	0	1	-6
CC(Sc1nncs1)C(=O)NC1CCCc2ccccc21 (stereo not drawn)	-8	1	0	-1
Cc1cc(NC(=O)c2ccco2)n(-c2nc3ccccc3[nH]2)n1	7	0	0	28
COC(=O)C1=C(C)NC2=C(C(=O)CC(c3cccs3)C2)C1c1cc(OC)ccc1OC (stereo not drawn)	-5	3	0	33*
CC(=O)OC[C@H]1O[C@H](C/C=N/O[C@@H](C)c2cn([C@H](CO)Cc3ccccc3)nn2)C=C[C@@H]1OC(C)=O	15	1	0	.
O=c1[nH]c(N/N=C/c2ccccc2O)nc2ccccc12	78*	-3	0	72*
CCN(CC)C(=O)C1CCCN(c2nc(NCCCN3CCCC3=O)c3ncn(-c4ccsc4)c3n2)C1 (stereo not drawn)	8	1	0	35*
c1ccc2c(c1)CC(c1nc3ccc(-c4ccncc4)cc3[nH]1)CCO2 (stereo not drawn)	-12	0	0	41*
N#CC(C#N)=NNc1ccccc1C(=O)O	6	0	0	10
COc1ccc2c(c1)C(C)(Cc1ccccc1C#N)C(=O)N2 (stereo not drawn)	-3	4	0	5
Cc1nc2c(C(=O)NCC3CCCO3)cnn2c(C)c1Cc1ccccc1 (stereo not drawn)	0	0	0	-3
Nc1ccc(-c2nc3ccc(C(=O)O)cc3[nH]2)cc1	-6	-8	0	36*
CC(C)(C)NC(=O)c1cccc(NC(=O)c2cccc(O)c2)c1	14	-1	0	34*
O=C(NCc1ccco1)C1CN(C(=O)c2ccc(F)c(F)c2)C1	-1	1	0	2
SMILES	MITF primary	GPR151 activ	FBW7 act	TEAD-YAP block
COc1cccc(NS(=O)(=O)c2ccc(OC)c(I)c2)c1	10	4	0	-11
CC1=NN(c2ccc(C)c(C)c2)C(=O)C1=CNc1ccc(-c2ccc(NC=C3C(=O)N(c4ccc(C)c(C)c4)N=C3C)cc2)cc1	0	0	0	-3
O=C(Nc1ccc(-c2nc3ccc(NC(=O)c4ccccc4)cc3[nH]2)cc1)c1ccccc1	6	1	0	-43
Cc1ccccc1OCc1nc2ccc(-c3cn[nH]c3C)cc2c(=O)[nH]1	6	0	0	48*
COc1ccc(N(C(=O)Cn2nnnc2N)C2(C(=O)Nc3ccccc3C)CCCCC2)cc1	15	-1	0	0
O=C(Cn1cnc2sc3c(c2c1=O)CCCC3)NCC(=O)Nc1ccc(F)cc1Cl	-1	1	0	11
Cc1cc(Nc2ccccc2C)nc(-n2nc(C)cc2C)n1	18	-2	0	70*

Bioassay records (PubChem BioAssay)
